Experimental data from PubChem BioAssay AID1159580 (chemical genetic matrix, 2015).
Where “and” joins values, the source holds several entries; their conditions need not be identical. Identical values can stand only once. Hit rate of the full screen: of about 5,500 compounds, about 2,000 (36%) were called active. About 18% were inconclusive and are not listed. No stated cut-off is given here; in the data, active means normalized growth mostly below about 0.91 (no sharp cut-off); inconclusive means no clear call, values can overlap the other calls; inactive means mostly above about 0.92. The list shows a part of the results.

Assay: chemical genetic growth profiling, strain panel (AID 1159580);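 further: tested at 20 µM; growth read once vehicle control cultures reached saturation at 30 °C; 1 = growth at the plate median or of vehicle wells; lower values mean less growth of the strain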
Details: S. cerevisiae deletion strains, growth OD

Measured: normalized growth

CC(C)CCCC(C)[C@H]1CCC2C3CC=C4C[C@@H](O)CC[C@]4(C)C3CC[C@@]21C (some centres undefined)
inactive: locus YAL021C, strain ccr4, hits give low values 0.974 | locus YAL026C, strain drs2, hits give low values 0.96 | locus YAL030W, strain snc1, hits give low values 0.979 | locus YBL061C, strain skt5, hits give low values 0.99 | locus YBR009C, strain hhf1, hits give low values 0.986 | locus YBR021W, strain FUR4, hits give low values 1.01 | locus YBR023C, strain chs3, hits give low values 0.989 | locus YBR171W, strain sec66, hits give low values 0.987 | locus YBR229C, strain ROT2, hits give low values 1.01 | locus YBR231C, strain swc5, hits give low values 0.989 | locus YBR279W, strain paf1, hits give low values 0.951 | locus YCL011C, strain gbp2, hits give low values 0.972 | locus YCL016C, strain dcc1, hits give low values 0.994 | locus YCL029C, strain bik1, hits give low values 0.979 | locus YCL061C, strain MRC1, hits give low values 0.985 | locus YCL069W, strain vba3, hits give low values 0.964 | locus YCR088W, strain abp1, hits give low values 0.992 | locus YDL005C, strain med2, hits give low values 0.976 | locus YDL035C, strain GPR1, hits give low values 1.03 | locus YDL040C, strain nat1, hits give low values 0.986 | locus YDL074C, strain BRE1, hits give low values 1.03 | locus YDL101C, strain DUN1, hits give low values 1.01 | locus YDL134C, strain PPH21, hits give low values 1.03 | locus YDL185W, strain tfp1, hits give low values 0.994 | locus YDL192W, strain arf1, hits give low values 0.992 | locus YDR001C, strain nth1, hits give low values 0.981 | locus YDR069C, strain doa4, hits give low values 0.966 | locus YDR101C, strain arx1, hits give low values 0.962 | locus YDR137W, strain rgp1, hits give low values 0.916 | locus YDR159W, strain sac3, hits give low values 0.963 | locus YDR162C, strain NBP2, hits give low values 1 | locus YDR195W, strain ref2 0.957 | locus YDR297W, strain sur2, hits give low values 0.985 | locus YDR318W, strain mcm21, hits give low values 1.01 | locus YDR334W, strain swr1, hits give low values 0.964 | locus YDR335W, strain msn5, hits give low values 0.996 | locus YDR388W, hits give low values 0.988 | locus YDR392W, strain spt3, hits give low values 0.935 | locus YDR502C, strain sam2, hits give low values 0.974 | locus YEL003W, strain gim4, hits give low values 0.982 | locus YEL037C, strain rad23, hits give low values 0.953 | locus YEL061C, strain CIN8 (second series), hits give low values 0.965 | locus YEL061C, strain CIN8, hits give low values 1.01 | locus YER015W, strain faa2, hits give low values 0.995 | locus YER016W, strain bim1, hits give low values 0.987 | locus YER110C, hits give low values 0.991 | locus YER111C, strain swi4, hits give low values 0.985 | locus YER155C, strain BEM2 (second series), hits give low values 0.984 | locus YER155C, strain BEM2, hits give low values 1.01 | locus YER167W, strain BCK2, hits give low values 1 | locus YFR010W, strain ubp6, hits give low values 0.961 | locus YGL078C, strain dbp3, hits give low values 0.996 | locus YGL086W, strain mad1, hits give low values 0.991 | locus YGL167C, strain pmr1, hits give low values 0.99 | locus YGL173C, strain kem1, hits give low values 0.984 | locus YGL227W, strain vid30, hits give low values 0.99 | locus YGL240W, strain doc1, hits give low values 0.986 | locus YGL248W, strain PDE1, hits give low values 1.03 | locus YGL253W, strain hxk2, hits give low values 0.976 | locus YGR078C, strain PAC10, hits give low values 1.01 | locus YGR135W, strain pre9, hits give low values 1 | locus YGR252W, strain gcn5, hits give low values 0.978 | locus YHR013C, strain ard1, hits give low values 0.96 | locus YHR027C, strain rpn1, hits give low values 0.997 | locus YHR030C, strain SLT2, hits give low values 1.01 and 1.02 | locus YHR079C, strain IRE1 (second series), hits give low values 0.997 | locus YHR079C, strain IRE1, hits give low values 1.01 | locus YHR094C, strain hxt1, hits give low values 0.988 | locus YHR129C, strain ARP1, hits give low values 0.999 | locus YHR142W, strain chs7, hits give low values 0.956 | locus YHR200W, strain rpn10, hits give low values 0.995 | locus YIL066C, strain RNR3, hits give low values 1.01 | locus YIL073C, strain SPO22, hits give low values 1 | locus YIL125W, strain kgd1, hits give low values 0.99 | locus YIR030C, strain dcg1, hits give low values 0.987 | locus YJL092W, strain hpr5, hits give low values 0.992 | locus YJL095W, strain BCK1 (second series), hits give low values 0.987 | locus YJL095W, strain BCK1, hits give low values 1.04 and 1.01 | locus YJL115W, strain asf1, hits give low values 0.981 | locus YJL129C, strain trk1, hits give low values 0.968 | locus YJL134W, strain LCB3, hits give low values 1.01 | locus YJL154C, strain vps35, hits give low values 0.981 | locus YJL164C, strain tpk1, hits give low values 0.985 | locus YJL166W, strain qcr8, hits give low values 0.985 | locus YJL168C, strain set2, hits give low values 1 | locus YJL187C, strain SWE1 (second series), hits give low values 1.01 | locus YJL187C, strain SWE1, hits give low values 0.974 | locus YJR043C, strain POL32, hits give low values 1.01 | locus YJR066W, strain TOR1, hits give low values 0.987
